Outcome and AC50 data for eleven compounds are collected here from PubChem BioAssay (EPA / NIEHS).

Active and inactive are the calls of the source. Rule for the calls: active = hit-call score of the fitted dose curve at least 0.9, where 1 is the maximum; inactive = score below 0.9.

This assay can be described thus: CEETOX_H295R_ESTRONE: CeeTox H295R High-throughput Steroidogenesis Assay for Estrone (AID 2283441).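 For AC50: human adrenal H295R cells prestimulated with forskolin for two days.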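 Note: estrone secreted into medium measured by LC-MS/MS after dansyl derivatization.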 The conditions noted are these: actives raise or lower the signal. The method, then:
CEETOX_H295R is a cell-based, multiplexed-readout assay that uses H295R, a human adrenal gland cell line, with measurements taken at 48 hours after chemical dosing in a 96-well plate.CEETOX_H295R_ESTRONE is one of 23 assay component(s) measured or calculated from the CEETOX_H295R assay. It is designed to make measurements of hormone induction, a form of inducible reporter, as detected with absorbance signals by HPLC-MS-MS technology.Data from the assay component CEETOX_H295R_ESTRONE was analyzed into 1 assay endpoint. This assay endpoint, CEETOX_H295R_ESTRONE, was analyzed with bidirectional fitting relative to DMSO as the negative control and baseline of activity. Using a type of inducible reporter, gain or loss-of-signal activity using HPLC-MS-MS was used to understand synthesis of Estrone in H295R cell line at 48hr of chemical exposure. To generalize the intended target to other relatable targets, this assay endpoint is annotated to the steroid hormone intended target family, where the subfamily is estrogens.
Cell culture and media preparation procedures were conducted in accordance with OECD Test No. 456 guidelines, with minor modifications. H295R cells (ATCC CRL-2128) were expanded for 5 passages and frozen in batches in liquid nitrogen. Prior to the steroidogenesis assay, H295R cells were thawed and passed at least 4 times. The maximum passage was 10. […] After seeding cells into 96-well plates at 50-60% confluency, cells were allowed to adhere overnight. Prior to chemical testing, culture medium was replaced with 175 uL medium containing 10 uM forskolin to stimulate steroidogenesis for 48 hours. Following prestimulation, forskolin medium was replaced with medium containing test chemical solubilized in DMSO (ensuring a final concentration of 0.1% DMSO). Test chemicals were incubated for 48 hours, then the medium was removed and split into 2 vials containing approximately 75uL each, and stored at -80 C prior to hormone analysis. For steroid quantification, media samples were shipped to OpAns, LLC (Durham, NC) on dry ice, and samples were thawed to room temperature prior to liquid-liquid extraction. Steroid hormones were extracted from media samples using methyl tertbutyl ether (MTBE). An extra derivatization with dansyl chloride was included for estrogen (estrone and estradiol) detection only. Steroid hormones were separated by HPLC, eluted using a reverse phase C18 gradient with electrospray positive ionization, followed by quantification by tandem mass spectrometry (MS/MS). Data were acquired on a MassHunter Workstation Acquisition version B03.01 (Agilent Technologies, Inc.) and processed using MassHunter Quantitative Analysis for QQQ. Accuracy was determined for each hormone analyte from 3 standards to determine upper and lower limits of quantification (ULOQ and LLOQ, respectively) using a 7-point standard curve. Precision and accuracy of the extraction and quantification methods were calculated as the percent relative standard deviation (%RSD) of the spiked standards and percent spiked standard recovered, respectively. The goal was to achieve 100% accuracy (i.e., recover all spiked-in standard at quantification with minimal loss during run time) and good precision (i.e., have %RSD <15% to ensure reproducibility). Test medium was removed following chemical exposure, and cell viability was evaluated in the same wells by MTT. MTT procedures were as follows: after removal of test medium, 500 uL of 0.5 mg/ml of 3-[4,5-dimethylthiazol-2-y]2,5-diphenyltetrazoliumbromide solution was added to the cells. Following a 4-hour incubation at 37 C and 5% CO2 to allow formazan-crystal formation, the MTT solution was removed and blue formazan salt crystals were solubilized using 500uL anhydrous isopropanol with shaking for 20 minutes. Absorbance was read at 570 and 650nm using a Packard Fusion microplate reader. Background correction of absorbance units was used to determine percent change relative to controls. […] […]
For `CCC[CH2][Sn]([Cl])([Cl])[CH2]CCC`, the compound was classed as inactive.
For `CC(C)(C)c1cc([N+](=O)[O-])cc(C(C)(C)C)c1O`, the outcome was inactive.
As for `OC(Cc1ccccc1Cl)(Cn1cncn1)C1(Cl)CC1` (stereo unspecified), the concentration at half-maximal activity (AC50) is 7.74 µM (active).
Consider `CCCCCCCCCCCCN(C)C`, for which the result was inactive.
Regarding `Oc1c(Br)cc(Br)cc1Br`, the call was inactive.
Turning to `CCOCn1c(-c2ccc(Cl)cc2)c(C#N)c(Br)c1C(F)(F)F`, the AC50 was 5.33 µM (active).
For `CCCSP(=S)(OCC)Oc1ccc(SC)cc1` (stereo unspecified), the result was inactive.
Take `Oc1cccc(-c2ccccc2)c1`: the outcome was inactive.
In the case of `O=[N+]([O-])c1ccc(Nc2ccccc2)cc1`, the compound was called inactive.
Turning to `CC(C)(COCC1CO1)COCC1CO1` (stereo unspecified), the call was inactive.
`CC(C)=CC1C(C(=O)OCc2cccc(Oc3ccccc3)c2)C1(C)C` (stereo unspecified): the compound was called inactive.
